SMILES strings stand for the structures. Among all 380,000 compounds or so, about 4,000 (1.1%) were called active. Inconclusive results (about 3%) are left out. The call rests on the fitted dose curve; in most records, active means well fitted activation curve with a large enough effect; inconclusive means small, poorly fitted or top-dose-only effect; inactive means no such curve, though single readings can be large or run the other way. What follows is part of a selection rich in actives, with near analogues and random picks from the rest.
Potency means the concentration at half of the fitted maximal effect.

The nature of this test: qHTS Assay to Identify Small Molecule Activators of BRCA1 Expression. Further: nearly all actives have a fitted effect of over 80% in size. As to conditions: MCF7-BRCA1-FFLuc reporter, luminescence, 48 h. From the text: Functionally, BRCA1 has been implicated in a wide array of cellular activities, including DNA damage repair, cell-cycle checkpoint control, growth inhibition, apoptosis, transcriptional regulation, chromatin remodeling, protein ubiquitylation, and mammary stem cell self-renewal and differentiation. Reduction in BRCA1 levels is associated with an increase in tumor growth and resistance to anti-estrogenic agents, such as tamoxifen, while an increase in BRCA1 expression leads to cell growth arrest and apoptosis. […] The frequent loss of BRCA1 expression in invasive breast cancers in the absence of somatic mutation has been attributed to numerous mechanisms, including hypermethylation of the BRCA1 promoter, exaggerated ubiquitylation of BRCA1 protein, and improper intracellular localization. […]
5microl of MCF7-BRCA1-FFLuc cell suspension (400 cells/microl in phenol-red free MEM) are dispensed into Greiner white solid bottom 1536-well assay plates, yielding a final well density of 2000 cells/well. […] The NCGC in-house luciferase substrate reagent, Buglite, is then added (2.5microl) and plates incubated for 15 minutes, before being transferred to a ViewLux high-throughput CCD imager (PerkinElmer) wherein single end-point measurements of luminescence are acquired using a clear filter. […]
A general note: In qHTS, concentration-response curves come from the screen itself.
`O=C(OCC(=O)c1cccs1)C1=COCCO1`: the Potency is 15.8 µM (active).

For the origin of these results see PubChem BioAssay AID624202 (National Center for Advancing Translational Sciences (NCATS), 2012).
